The full ranking holds about 110,000 compounds; the median of “z-score” is about -0.1, and the highest 2% start at about 2. The full list was thinned out, with the highest values kept by preference. Active and inactive are the calls of the source.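 How the source made its calls: active means z-score in the third read window above 3 or below -3; inactive means the rest.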

For this experiment, the target named is Metabotropic glutamate receptor 8 (Rattus norvegicus) (UniProt P70579). Briefly: rat mGluR8 modulators via GIRK flux, primary screen, cell-based, thallium flux, HTS (AID 488969). The settings on record: HEK293 rat mGluR8, GIRK (G protein-gated inwardly rectifying potassium channel) thallium flux, FluoZin2; at 10 µM; stronger effect = higher value; submaximal glutamate (EC20) added with thallium.
Sequence of Metabotropic glutamate receptor 8 (Rattus norvegicus) (P70579 whole entry, looked up): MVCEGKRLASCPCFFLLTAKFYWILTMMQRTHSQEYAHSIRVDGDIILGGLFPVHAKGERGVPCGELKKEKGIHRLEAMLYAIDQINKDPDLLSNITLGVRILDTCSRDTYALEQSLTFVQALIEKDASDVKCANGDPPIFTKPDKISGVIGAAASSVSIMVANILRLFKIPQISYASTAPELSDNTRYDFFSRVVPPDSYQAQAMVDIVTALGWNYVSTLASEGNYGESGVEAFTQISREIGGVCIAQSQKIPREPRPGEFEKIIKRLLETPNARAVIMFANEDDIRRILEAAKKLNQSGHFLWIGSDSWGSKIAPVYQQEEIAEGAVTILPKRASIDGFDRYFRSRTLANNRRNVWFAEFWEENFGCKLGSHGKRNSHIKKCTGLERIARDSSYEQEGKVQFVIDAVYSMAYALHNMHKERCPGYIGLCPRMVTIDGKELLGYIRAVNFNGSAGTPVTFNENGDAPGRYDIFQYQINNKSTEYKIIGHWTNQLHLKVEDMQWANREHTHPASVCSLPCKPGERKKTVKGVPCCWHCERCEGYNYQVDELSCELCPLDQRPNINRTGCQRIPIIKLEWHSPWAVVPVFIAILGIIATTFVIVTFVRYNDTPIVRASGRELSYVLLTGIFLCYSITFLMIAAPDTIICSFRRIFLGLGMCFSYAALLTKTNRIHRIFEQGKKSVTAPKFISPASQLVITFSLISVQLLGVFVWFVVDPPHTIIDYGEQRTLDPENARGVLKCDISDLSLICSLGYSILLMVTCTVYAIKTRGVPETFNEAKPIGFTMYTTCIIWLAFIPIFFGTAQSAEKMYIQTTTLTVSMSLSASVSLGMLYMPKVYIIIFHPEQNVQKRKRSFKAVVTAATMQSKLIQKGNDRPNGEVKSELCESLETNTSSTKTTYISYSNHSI
Take `Cc1cccc(NC(=O)COc2ccc(Br)cc2)n1`: the z-score was determined as -0.0989.
Consider `O=C(N/N=C/c1ccc(Sc2ccccn2)o1)c1cc2ccccc2cc1O`, for which the z-score is 6.43 (active).
As for `N=c1nc(-c2ccccc2)ccn1O`, the z-score came to 2.64.
Turning to `CCOC(=O)c1c(C)[nH]c2c1cc(O)c1ccccc12`, the z-score is 4.58 (active).
With `CCn1c(NC(=O)C2CCCCC2)nc2ccccc21`, the z-score was determined as 0.0465.
Turning to `Cc1cccc(C(=O)NC(=S)NNC(=O)c2ccccc2Cl)c1`, the z-score was 5.34 (active).
In turn, `O=C(CN1CCOCC1)Nc1ccc(C2CCCCC2)cc1` returned a z-score of 2.23.
For `CC(C)(C)C1CCC(OC(=O)c2ccncc2)CC1` (stereo unspecified) the value was 0.0808; for `O=C(Nc1ccc(N2CCN(C(=O)c3ccco3)CC2)c(Cl)c1)c1c(F)c(F)c(F)c(F)c1F`, -0.334; for `COc1ccc(CC(=O)Nc2cccc(-c3csc(C)n3)c2)cc1`, 1.88.
For `C(=N\n1cnnc1)/c1nc2ccccc2[nH]1` the value was -0.217; for `COc1ccc(OCc2ccc(C(=O)NN)cc2)cc1`, 0.222; for `Cc1nc2oc3c(NCc4ccccc4)ncnc3c2c2c1COC(C)(C)C2`, -0.383.
For `CCOc1[nH]n(-c2ccc(Cl)cc2)c(=O)c1C=Nc1ccc(Cl)cc1`, the z-score was 3.26 (active).
Consider `Cc1ccc2c(c1)N(Cc1ccncc1)C(=O)C(C)O2` (stereo unspecified), for which the z-score came to 0.33.
`O=C(COc1ccccc1)Nc1ccc2c(c1)Cc1cc(NC(=O)COc3ccccc3)ccc1-2`: the z-score worked out at -0.155.
For `O=C(NCCSc1c[nH]c2ccccc12)c1ccco1` the value was 3.57 (active); for `CCN(CCNC(=O)C1CCN(Cc2nc(-c3ccc(Cl)cc3)oc2C)CC1)c1ccccc1`, 1.3.
`CN(Cc1nc2ccccc2c(=O)[nH]1)c1ccccc1` displayed a z-score of -0.0308.
For `COc1cc(-n2c(C)nc3cc(C(=O)N4CCOCC4)ccc32)cc(OC)c1OC` the value was -0.458; for `CCCCn1c(-c2csc3c2CCC(C)C3)n[nH]c1=S` (stereo unspecified), 7.55 (active).
For `N/C(=N\OC(=O)CSc1ccccc1)c1cccc([N+](=O)[O-])c1` the value was -0.477; for `CCOC(=O)C1=C(c2ccccc2)Nc2c(c(=O)n(C)c(=O)n2C)C1c1ccc(O)c(OC)c1` (stereo unspecified), 0.108; for `Cc1cccc(OCCSc2nc3c([nH]2)c(=N)ncn3Cc2ccccc2)c1`, -0.0916.
As for `CC(C)(C)c1ccc(OCC(=O)N/N=C/c2ccsc2)cc1`, the z-score is 0.2.
As to `CCc1ccc(OCC(=O)NC(=S)Nc2ccc(F)cc2)c(Br)c1`, the z-score was 0.182.
For the compound `Cc1cc(N2CCC(C)CC2)n2nc(C)c(-c3ccccc3)c2n1`, the z-score is -0.28.
`COc1ccc(/C=C/C(=O)c2sc(-c3ccccc3)nc2C)cc1`: the z-score is 0.276.
For `Cn1c(=O)c(NCCc2ccccc2)c2c3c(cccc31)C(=O)c1ccccc1-2` the value was 1.94; for `CCC(=O)Nc1nnc(CSCc2ccc(F)cc2)s1`, 0.0266.
For `O=C(c1ccc2snnc2c1)N1CCN(c2ccccn2)CC1` the value was -0.329; for `CC1(C)CC(=O)C(C=Nc2ccccc2Sc2ccccc2)=C(O)C1`, -0.747; for `CC(C)n1c(O)c(N=Nc2ccc(Cl)nn2)c2ccccc21`, 3.42 (active).
For `Cc1nc2ccccc2cc1C(=O)O` the value was 0.0939; for `N=c1c(C(=O)NCc2ccco2)cc2c(=O)n3ccccc3nc2n1CCc1ccccc1`, 4.11 (active); for `CCOC(=O)C1CCN(C(=O)c2cc(OCC)c(OCC)c(OCC)c2)CC1`, 0.856.
For `CC1=C(CC/C(C)=N/NC(N)=S)C(C)(C)CCC1`, the z-score was 1.85.
For `Cc1cccc(OC(C)C(=O)N2CCCc3ccccc32)c1` (stereo unspecified) the value was -0.141.
For `COCC(=O)Nc1cccc2ccccc12` the value was 0.3.
For `Cc1ccc(-n2[nH]c(C)c(C=Nc3cc(C)ccn3)c2=O)cc1`, the z-score was 10.6 (active).
In the case of `COCCn1c(CN(C)Cc2ccccc2)nc2c1c(=O)n(C)c(=O)n2C`, the z-score is -0.377.
For `C=CCNC(=O)c1ccc(Cl)cc1Cl` the value was 0.206; for `Cn1cccc1Cc1nnc(SCC(=O)Nc2ccc(F)cc2)n1-c1ccc(F)cc1`, -0.84.
For `CCOC(=O)c1nn(-c2ccc(C)c(C)c2)c(=O)c2c(N)scc12` the value was -0.137.
`CCOC(=O)c1c(-c2ccccc2)[nH]c2ccc(O)cc12` displayed a z-score of -0.821.
For `Cc1cc(NC(=O)c2cnccn2)no1` the value was -0.0463; for `c1ccc2c(-c3nnc4n3CCCCC4)cc(-c3ccncc3)nc2c1`, 0.284; for `CCC1(c2ccccc2)NC(=S)N(c2cccc(C)c2C)N1` (stereo unspecified), 1.26.
As for `COc1ccc([C@@H]2Sc3cc(OC)ccc3N(CCN(C(C)C)C(C)C)C(=O)[C@H]2OC(C)=O)cc1`, the z-score turned out to be 2.62.
For `C=CCSc1nc2sc3c(c2c(=O)n1CC=C)CCc1ccccc1-3` the value was -0.139; for `O=C(CCn1c(=S)[nH]c2ccccc2c1=O)N1CCOCC1`, 0.695.
For `CCOC(=O)c1c(-c2ccccc2)oc2ccc(O)c(CN(C)C)c12` the value was -0.204; for `CN1CCN(/C(=N\S(=O)(=O)c2ccc(F)cc2)c2ccccc2)CC1`, -0.0184.
For `CCOc1ccc(-c2nc(-c3ccccc3)no2)cc1OCC` the value was 1.62.
Take `CC1CCN(C(=O)Cc2nn(C)c(=O)c3ccccc23)CC1`: the z-score was 0.733.
`Cc1cc2n(n1)C(c1cn(-c3ccccc3)nc1C)Nc1ccccc1-2` (stereo unspecified) yielded a z-score of -2.98.
For `CCOC(=O)c1cccc(NC(=O)C2CCCN2S(=O)(=O)c2cccc3cccnc23)c1` (stereo unspecified) the value was -0.226; for `CC(C)C(=O)Nc1cccc(NC(=O)c2cc3ccccc3o2)c1`, 7.7 (active); for `CCOC(=O)CSc1nc2ccccc2c(=O)n1C1CCCC1`, 0.684.
For `CC1(C)C(C#N)=C(N)OC2=C1C(=O)CCC2` the value was 0.297.
Turning to `CCCCCCCC1CC(CSc2ncn[nH]2)OC1=O` (stereo unspecified), the z-score was 5.73 (active).
For `COc1ccc(Cl)cc1NC(=O)CN(C)C1CCCCC1` the value was 0.225.
For `S=c1[nH]nc(-c2ccc3ccccc3n2)n1-c1ccc2ncccc2c1` the value was -0.148; for `CCOC(=O)N1CCN(C(=O)CSCC(=O)Nc2nc(-c3ccc4c(c3)OCO4)cs2)CC1`, -0.296; for `CCC1=NN(C(=O)c2ccc(C)cc2)C(O)(c2ccc(Br)cc2)C1` (stereo unspecified), 0.175.
For `Cc1cc(C)c2nc(SC(C)C(=O)NCC(=O)Nc3ccc(F)c(F)c3F)cc(C)c2c1` (stereo unspecified) the value was 7.48 (active); for `CN(C(=O)c1ccc2c(c1)C(=O)N(CCC1=CCCCC1)C2=O)C1CCCCC1`, 0.422; for `O=C(O)CN1C(=O)C2(OCCCO2)c2ccccc21`, 0.0511.
Regarding `Cc1ccc(-c2nnn(CC(=O)N(c3ccccc3)C(C(=O)NC(C)(C)C)c3cccs3)n2)o1` (stereo unspecified), the z-score is -0.243.
For `CCN(CCO)c1ncnc2c1sc1nc(C(C)C)c3c(c12)CC(C)(C)OC3`, the z-score is -0.241.
`CCOC(=O)COc1ccc(S(=O)(=O)Nc2cccc(SC)c2)cc1` registered a z-score of -0.28.
Consider `CCCOC(=O)c1ccc(NS(=O)(=O)c2cccs2)cc1`, for which the z-score was 0.0163.
With `O=C(CCc1c[nH]c2ccccc12)NCc1ccc2c(c1)OCO2`, the z-score was -0.143.
Consider `O=C1NCCCc2c1oc1ccc(O)cc21`, for which the z-score was -0.602.
For `CCC(c1nnc(SCC(=O)Nc2ccc(Cl)cc2C(F)(F)F)n1C1CCCCC1)N(C)C` (stereo unspecified) the value was -0.456; for `O=C(Nc1ccc(F)cc1)C(c1ccccc1)N1CCN(C(=O)c2ccco2)CC1` (stereo unspecified), -0.404.
`Cc1ccccc1-c1nc(CN2CCC(C(=O)NCCC3=CCCCC3)CC2)c(C)o1` registered a z-score of 1.63.
The compound `O=C(NC(NC(=O)c1ccccc1)C(=O)c1ccccc1)c1ccccc1` came in with a z-score of -0.143.
For `Cc1ccc(NC(=O)N2CCc3ccccc32)cc1` the value was 1.99.
On to `CCn1c(NC(=O)Nc2cccc(C)c2C)cc2sccc21`, for which the z-score is 3.12 (active).
Consider `CCSC(=O)NC12CC3CC(CC(C3)C1)C2`, for which the z-score was -0.316.
For `Cc1nnc(SCc2ccc(F)cc2Cl)s1` the value was -0.295.
Consider `O=C(Nc1cnn(Cc2ccccc2)c1)c1nc2ncccn2n1`, for which the z-score is -0.222.
Regarding `CCC(C)(C)n1nnnc1C(C(C)C)N1CCSCC1` (stereo unspecified), the z-score was 0.805.
`O=S(=O)(Nc1cc(Cl)ccc1N1CCCCC1)c1cccs1`: the z-score was 7.03 (active).
With `O=C(CCC(=O)Nc1ccccc1)NNC(=O)COc1ccccc1`, the z-score was -0.00186.
In the case of `CCCNC(=O)C(Cc1ccccc1)NS(=O)(=O)c1ccc2c(c1)CCC(=O)N2` (stereo unspecified), the z-score is 0.179.
`COc1ccccc1NC(=S)NCc1ccc2c(c1)OCO2`: the z-score is -0.0224.
For `Cc1ccc(Oc2cc([N+](=O)[O-])cc3c2C(=O)Nc2ccccc2O3)cc1` the value was -0.0885; for `Cc1ccc(CSc2ncnc3c2cnn3-c2ccc(C)cc2)cc1`, 1.75.
In turn, `CC(C)C1Oc2ccccc2N(CC(=O)NCCCN2C(C)CCCC2C)C1=O` (stereo unspecified) displayed a z-score of 0.132.
Consider `COc1ccc(OC)c(NC(=O)CSc2nc3c(c(=O)n(C)c(=O)n3C)n2C)c1`, for which the z-score is -1.15.
For `CCC(C)NC(=O)c1ccc(CSCc2cccc(F)c2)o1` (stereo unspecified) the value was -0.863; for `O=C(Nc1cccc(O)c1)c1cc2nc(-c3ccccc3)cc(-c3ccccc3)n2n1`, -0.00871; for `O=C(COc1ccccc1Cl)Nc1nc(-c2cccs2)cs1`, 0.4.
Consider `Cc1cccc(C)c1OCC(O)CN1CCC(CN2C(=O)c3cccc4cccc(c34)C2=O)CC1` (stereo unspecified), for which the z-score amounted to 2.99.
Take `CC(=NCCCN(C)C)C1=C(O)c2ccccc2C1=O`: the z-score was 0.45.
For `CCC1CCCCN1C(=O)CSc1nnc(-c2ccco2)o1` (stereo unspecified) the value was 11.1 (active).
Compound `FC(F)Oc1ccc(NC(=S)NCc2ccccc2)cc1` returned a z-score of 1.51.
In the case of `COc1ccc(O)c(/C=N\NC(=O)CCn2nnc3ccccc32)c1`, the z-score was -0.125.
For `O=c1/c(=C\c2cccnc2)sc2nc3ccccc3n12` the value was -0.0361; for `C=CCn1c(SCc2ccccc2)nc(O)cc1=O`, 2.19; for `Cc1nc(N2CCN(C)CC2)c2c(C)c(C(=O)Nc3ccc(C)c(F)c3)sc2n1`, -0.555.
The compound `CCOC(=O)c1c(C(F)(F)F)nc2ncccn12` showed a z-score of -0.534.
For `CC1(C)Cc2ccccc2C(=O)N1` the value was 0.0959; for `CNc1c([N+](=O)[O-])cnn1-c1ccc(Cl)cc1Cl`, -0.197.
For `OC(CN1C2=NCCN2c2ccccc21)c1ccc(Br)cc1` (stereo unspecified) the value was 0.254; for `CC(C)CC(=O)NC(=S)Nc1ccc(Cl)cn1`, 2.96.
As for `Cc1ccc(C(=O)OCC(=O)Nc2sc3c(c2C#N)CCC3)cc1`, the z-score is -0.0585.
`CC(=O)N(Cc1ccc(F)cc1)C1=C(NCc2ccccc2)C(=O)c2ccccc2C1=O` yielded a z-score of 2.03.
On to `Cc1cc(C)c2nc(NC(=O)C3CCCO3)sc2c1` (stereo unspecified), for which the z-score is 0.217.

For the origin of these results see PubChem BioAssay AID488969 (Vanderbilt High Throughput Screening Facility, 2010).
